This excerpt belongs to a sample that is enriched for hits.
CBX7 inh: CBX7 chromodomain binding inhibitors, primary screen, biochemical, AlphaScreen | Chromobox protein homolog 7 (Homo sapiens), O95931 | normalised signal (fraction of DMSO) (concentration not given with the values) | AlphaScreen His6-CBX7 / biotin-H3K27me3 peptide binding; active compounds read low | actives 1.1% (n = 66,000); in the data active means normalised signal below about 0.5
Large screens that a line does not name were inactive.

CCc1ccc(NC(=O)C2CCN(C(=O)c3cc4sccc4n3Cc3ccc(F)cc3)CC2)cc1	none
O=C(NCCCN1CCN(c2ccc(F)cc2)CC1)Nc1cccc2ccccc12	none
O=S(=O)(Nc1cccc(Cl)c1)c1cccnc1	none
Cc1cccc(C)c1Nc1c(-c2ccccn2)nc2ccccn12	CBX7 inh 0.23
Cc1ccccc1Nc1nnc(C(C)(C)C)c(=O)[nH]1	none
CCc1ccc(NC(=O)CCc2nc(-c3ccccc3F)no2)cc1	none
Cc1cccc(C)c1NC(=O)C(c1ccccc1)N1CCc2ccccc21 (centres undefined)	none
CCc1cccc(NC(=O)CCc2c(C)nc3nc(C)nn3c2C)c1	none
Cc1ccc(NCC(O)Cn2c3c(c4cc(C)ccc42)CCCC3)cc1 (centres undefined)	none
N#Cc1nc(COc2ccc(Cl)cc2)oc1NCc1cccnc1	none
COc1ccc(OCc2nc(C#N)c(N3CCOCC3)o2)cc1	none
Cc1nnc(NC(=O)c2c(-c3c(Cl)cccc3Cl)noc2C)s1	none
Cc1cccn2c(Nc3ccc(C(C)C)cc3)c(-c3ccccn3)nc12	CBX7 inh 0.26

Screening data (PubChem)
